From PubChem BioAssay AID1159580 (chemical genetic matrix, 2015)
Screen size: about 5,500 compounds; about 2,000 (36%) were called active. Another 18% or so got no clear call; they are omitted. Cut-off read from the data, not from the text of the source: active = normalized growth mostly below about 0.91 (no sharp cut-off); inconclusive = no clear call, values can overlap the other calls; inactive = mostly above about 0.92. Some of the results follow.

Assay: chemical genetic growth profiling, strain panel (AID 1159580);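 note: tested at 20 µM; growth read once vehicle control cultures reached saturation at 30 °C; 1 = growth at the plate median or of vehicle wells; lower values mean less growth of the strain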
Details: S. cerevisiae deletion strains, growth OD

Measured: normalized growth

O=C(CCCN1CCC2(CC1)C(=O)N(CCc1ccc(N=C=S)cc1)CN2c1ccccc1)c1ccc(F)cc1
inactive: locus YAL040C, strain CLN3, active compounds read low 1.04 | locus YCL061C, strain MRC1 (second series), active compounds read low 0.982 | locus YDR363W, strain ESC2, active compounds read low 0.972 | locus YER002W, strain NOP16, active compounds read low 1.03 | locus YGR229C, strain SMI1, active compounds read low 0.984 | locus YJR075W, strain HOC1, active compounds read low 0.968 | locus YMR263W, strain SAP30, active compounds read low 0.987 | locus YMR307W, strain GAS1, active compounds read low 0.982 | locus YNL175C, strain NOP13, active compounds read low 1 | locus YNL197C, strain WHI3, active compounds read low 1.02 | locus YNL224C, strain SQS1, active compounds read low 1.05 | locus YNL322C, strain KRE1, active compounds read low 0.948 | locus YOR083W, strain WHI5 (second series), active compounds read low 1.08 | locus YPL055C, strain LGE1, active compounds read low 0.916 | locus YPL241C, strain CIN2, active compounds read low 0.984
